Compounds with a hit are over-represented: about 21% of the library has one in this group of screens.
AMA1 RON2 block – AMA1-RON2 (P. falciparum) interaction inhibition | AlphaScreen AMA1-biotinylated RON2 peptide binding | Potency, µM (titrated, usually from 58.2 µM), inactives show at the highest dose activity change, negative = inhibition, usual class: inhibitors | 360,000 compounds, 0.2% hits;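 further: potency means the concentration at half of the fitted maximal effect; 0% = vehicle wells and -100% = peptide control; nearly all actives have a fitted effect of over 45% in size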
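AMA1 (3D7) with his tag at 25 nM final met compounds first, then biotinylated RON2 peptide at 25 nM; detection used donor plus acceptor beads, 10 µg/mL apiece, read by AlphaScreen after 30 min at room temperature.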
Pf growth 48h – inhibits P. falciparum growth in the first generation, 48 h; P. falciparum luciferase growth in erythrocytes, 48 h; Potency, µM (series often up to 28.7 µM), for the others: top-dose activity change, negative = inhibition, hits mostly inhibitors; 310,000 compounds, 5.9% hits; further: potency means the concentration at half of the fitted maximal effect; on the % scale 0 is the no-effect control and ±100 the full control effect
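Luciferase-expressing parasites in RBCs, 2% Hct / 0.1% parasitemia final; RPMI 1640 + 0.5% Albumax; 37 C, 5% CO2, one generation; luminescence read-out, lower signal = inhibition.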
HCV inh – blocks hepatitis C virus. Huh7.5.1 HCVcc-Cre infection, luciferase reporter, 44 h. Potency, µM (titrated, usually from 41.8 µM), inactives show at the highest dose activity change, negative = inhibition, hits mostly inhibitors. 340,000 compounds, 3.4% hits. AID 651820; further: potency means the concentration at half of the fitted maximal effect; on the % scale 0 is the no-effect control and ±100 the full control effect
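Seed cells (1,000/well) for 4 h; treat with compound and infect with HCVcc-Cre, moi about 0.5. Incubate 44 h, then detect luciferase activity.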
Pf growth 96h – P. falciparum growth inhibition at 96 hours | P. falciparum luciferase reporter growth, 96 h | Potency, µM (titrated, usually from 28.7 µM), for inactives: at the highest dose activity change, negative = inhibition, actives largely listed as inhibitors | 320,000 compounds, 6.9% hits; further: potency means the concentration at half of the fitted maximal effect; on the % scale 0 is the no-effect control and ±100 the full control effect
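Cell-based qHTS: luciferase-tagged P. falciparum in erythrocytes (2% hematocrit, 0.05% parasitemia final) incubated with compounds for 96 hours, 37 C, 5% CO2; luciferase detection reagent then added and luminescence measured.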
Shiga toxin inh – blocks Shiga toxin action in Vero cells. inhibition, % at 38.7 µM. Vero cells, Shiga toxin protein synthesis inhibition reporter. AID 2315. 290,000 compounds, 9.2% hits; in the data active means inhibition mostly above about 28%, no sharp cut-off; inactive means mostly below about 43%; further: 0% is about no effect
CHX counter – counter-screen for Shiga toxin inhibitors: cycloheximide protein synthesis inhibition | cell reporter, cycloheximide protein synthesis inhibition counterscreen | max response, % | 300,000 compounds, 12% hits; in the data active means max response mostly above about 13%, no sharp cut-off; inactive means mostly below about 14%; further: read at 38.3 µM for the half of the compounds with a filed dose; 0% is about no effect
* marks the source's active call; other numbers are inactive results; [ ] = remark or other dose. Unless noted, the call rests on the fitted dose curve; in most records, active means well fitted curve in the direction sought with a large enough effect; inconclusive means small, poorly fitted or top-dose-only effect, or another doubt; inactive means no such curve, though single readings can be large; an effect the other way counts as inactive or inconclusive.

What do the screens show for `O=C(OCc1nc2ccccc2s1)c1ccc(Br)s1`?
AMA1 RON2 block: 27.8%; Pf growth 48h: 32.5%; HCV inh: 9.8%; Pf growth 96h: 37.4%; Shiga toxin inh: 28.9; CHX counter: 24.6*

Results for COc1cccc(CN(c2ccc3c(c2)CCC3)S(=O)(=O)c2ccc(-n3cnnn3)c(OC)c2)c1 ?
AMA1 RON2 block: -1.7%; Pf growth 48h: inconclusive; HCV inh: -20.3%; Pf growth 96h: inconclusive; Shiga toxin inh: -6.3; CHX counter: -2.7

How did CCOc1ccc(S(=O)(=O)N2CCC(C(=O)NCc3ccccc3CN3CCCC3)CC2)cc1 do in these assays?
AMA1 RON2 block: -7.6%; Pf growth 48h: 9.28µM*; HCV inh: -29.7%; Pf growth 96h: 13.1µM*

Results for Cc1ccc(NC(=S)N2CCCCCC2)c(C)c1 ?
AMA1 RON2 block: 11.1%; Pf growth 48h: 18.2%; HCV inh: -9.9%; Pf growth 96h: -29.0%; Shiga toxin inh: 25.3; CHX counter: 18.2*

What do the screens show for `COc1ccc(CCN(C)CC(O)COC(c2ccc(F)cc2)c2ccc(F)cc2)cc1OC` (configuration not stated)?
AMA1 RON2 block: -7.6%; Pf growth 48h: 13.1µM*; HCV inh: inconclusive; Pf growth 96h: 10.4µM*; Shiga toxin inh: -9.7; CHX counter: -2.9

What do the screens show for `O=C(O/N=C(\c1ccccc1)c1ccccn1)c1cccc2ccccc12`?
AMA1 RON2 block: 36.2%; Pf growth 48h: 16.5%; HCV inh: -11.0%; Pf growth 96h: 9.28µM*; Shiga toxin inh: 12.2; CHX counter: 14.2*

Results for O=C1NC(c2ccccc2)C(C(=O)c2cccs2)=C1O (configuration not stated) ?
AMA1 RON2 block: -24.0%; Pf growth 48h: 13.0%; HCV inh: 12.5%; Pf growth 96h: 11.7µM*; Shiga toxin inh: 15.5; CHX counter: 6.2

Results for O=C(NCc1ccco1)C(c1cccs1)N(Cc1ccccc1)C(=O)Cn1nnc2ccccc21 (configuration not stated) ?
AMA1 RON2 block: 0.6%; Pf growth 48h: inconclusive; HCV inh: -13.7%; Pf growth 96h: inconclusive; Shiga toxin inh: 48.9*; CHX counter: 30.0*

What do the screens show for `CC(=O)Oc1ccccc1Cn1c(C)c(C(=O)NCCC#N)sc1=O`?
AMA1 RON2 block: -0.6%

What do the screens show for `CCOCCn1c(CC)nc2ccccc21`?
AMA1 RON2 block: -1.1%; Pf growth 48h: 18.2%; HCV inh: 29.0%; Pf growth 96h: -13.6%; Shiga toxin inh: 46.0; CHX counter: -0.8

Results for CCOc1ccc2[nH]cc(C(=O)NCc3ccc(F)cc3)c(=O)c2c1 ?
AMA1 RON2 block: 18.4%; Pf growth 48h: inconclusive; HCV inh: inconclusive; Pf growth 96h: 0.0%; Shiga toxin inh: -1.9; CHX counter: -1.4

Results for CC(C)C(=O)N1CCN(c2ccc(NC(=O)c3cccs3)cc2)CC1 ?
AMA1 RON2 block: 18.2%; Pf growth 48h: inconclusive; HCV inh: -1.1%; Pf growth 96h: 104.4%; Shiga toxin inh: -5.0; CHX counter: -3.0

What do the screens show for `Nc1[nH]nc2nc(NCc3ccccc3)c3c(c12)CCN(Cc1ccccc1)C3`?
AMA1 RON2 block: -11.4%; Pf growth 48h: -27.9%; HCV inh: -22.9%; Pf growth 96h: inconclusive; Shiga toxin inh: -21.1; CHX counter: 7.6

What do the screens show for `COc1ccc(CCNC(=O)COc2ccc(N(C)S(=O)(=O)c3ccc(Cl)cc3)cc2)cc1`?
AMA1 RON2 block: -1.4%; Pf growth 48h: inconclusive; HCV inh: 7.08µM*; Pf growth 96h: inconclusive; Shiga toxin inh: -1.4; CHX counter: 8.2

Results for Cc1oc(=O)c(NC(=O)c2cccc(Cl)c2)cc1C(=O)c1ccccc1 ?
AMA1 RON2 block: 10.0%; Pf growth 48h: inconclusive; HCV inh: inconclusive; Pf growth 96h: 48.8%; Shiga toxin inh: 68.3*; CHX counter: 30.6*

Results for CCCN(C(=O)COC(=O)c1[nH]c(C)c(C(=O)OC)c1C)c1c(N)n(Cc2ccccc2)c(=O)[nH]c1=O ?
AMA1 RON2 block: -2.1%; Pf growth 48h: 14.7µM*; HCV inh: inconclusive; Pf growth 96h: inconclusive

What do the screens show for `COc1ccc(/C=C/C(=O)Nc2ccccc2)cc1S(=O)(=O)N1CCOCC1`?
AMA1 RON2 block: -1.3%; Pf growth 48h: inconclusive; HCV inh: inconclusive; Pf growth 96h: inconclusive; Shiga toxin inh: 16.6; CHX counter: 10.7*

Results for O=C(Nc1ccc(F)c(Cl)c1)c1csc(COCCO)n1 ?
AMA1 RON2 block: -1.4%

Results for C=C(C)CNC(=S)N1CCN(C(c2ccccc2)c2ccccc2)CC1 ?
AMA1 RON2 block: -4.5%; Pf growth 48h: inconclusive; HCV inh: 0.3%; Pf growth 96h: 0.4%; Shiga toxin inh: 2.7; CHX counter: 6.1
